According to PubChem BioAssay (EPA / NIEHS):
Records with an inconclusive call do not appear. More than one record can exist for a structure, and the calls need not agree. Active and inactive are the calls of the source. How the source made its calls: active means hit-call score of the fitted dose curve at least 0.9, where 1 is the maximum; inconclusive means response in the unintended direction; inactive means score below 0.9.

Assays:
[1] = target: Estrogen receptor (Homo sapiens) (UniProt P03372); experiment: OT_ER_ERaERa_1440: Odyssey Thera (OT) 24-hour HEK293T Protein-Complementation Assay for Estrogen Receptor-alpha/-alpha Homodimer (AID 2283349);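 further: hits raise fluorescence above DMSO for agonists and antagonists alike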
In short: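 HEK293T, stable ERα LBD (aa 310-547) homodimer PCA; 24 h compound exposure; mean fluorescence intensity (nuclear for agonists, nuclear plus cytoplasmic for antagonists) vs vehicle; positive fitting direction, DMSO baseline.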

[2] = target: Estrogen receptor (Homo sapiens) (UniProt P03372); experiment: OT_ER_ERaERa_0480: Odyssey Thera (OT) 8-hour HEK293T Protein-Complementation Assay for Estrogen Receptor-alpha/-alpha Homodimer (AID 2283351);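 further: rise in fluorescence from reassembled reporter fragments on ERα LBD homodimer in nucleus or whole cell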
In short: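 Measures ERα LBD (aa 310-547) homodimer complementation in stably transfected HEK293T at 8 h post-dose, with fluorescence intensity quantified on a laser scanning cytometer relative to DMSO controls.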

[3] = test system: guinea pig Histamine Receptor (H2), gene 100729734; experiment: NVS_GPCR_gH2: NovaScreen (NVS) G Protein-Coupled Receptor Assay for guinea pig Histamine Receptor (H2) (AID 2283342)
In short: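 Guinea pig striatal membrane preparation with specific radioligand; bound counts measured by filtration and scintillation 1 h post-dosing, DMSO as baseline. Chemicals passing a 25 uM duplicate screen were titrated to a 50 uM maximum.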

NCBI gene 100848466 = experiment: NVS_NR_bPR: NovaScreen (NVS) Nuclear Receptor Binding Assay for bovine Progextron Receptor (PR) (AID 2283343);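 on AC50: actives lower bound radioligand signal below DMSO meaning displacement of the label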
In short: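 Competitive radioligand binding with membranes from bovine uterus, scintillation read-out at 18 h post-dose. Compounds first tested in duplicate at 25 uM, then actives in concentration series; loss-of-signal relative to DMSO.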

[4] = target: T1, Estrogen receptor (Homo sapiens) + Estrogen receptor beta (Homo sapiens) (UniProt P03372+Q92731); experiment: OT_ER_ERaERb_0480: Odyssey Thera (OT) 8-hour HEK293T Protein-Complementation Assay for Estrogen Receptor-alpha/-beta Heterodimer (AID 2283352)
In short: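 HEK293T cells expressing ER-alpha/ER-beta LBD fusions to complementary reporter fragments were dosed with compound for 8 hours. Heterodimer formation was read as increased nuclear (agonist) or nuclear plus cytoplasmic (antagonist) mean fluorescence intensity versus DMSO vehicle.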

[5] = target: T1, Estrogen receptor (Homo sapiens) + Estrogen receptor beta (Homo sapiens); experiment: OT_ER_ERaERb_1440: Odyssey Thera (OT) 24-hour HEK293T Protein-Complementation Assay for Estrogen Receptor-alpha/-beta Homodimer (AID 2283356);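 further: heteromer of ER alpha and ER beta binding domains; hits raise reporter fluorescence and both agonists and antagonists give an increase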
In short: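 HEK293T cells stably expressing a PCA pair of ERα LBD (aa 310-547) and ERβ LBD (aa 263-489) were dosed for 24 h. Fluorescence intensity increase versus DMSO vehicle was fitted as gain-of-signal.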

[6] = target: Estrogen receptor beta (Homo sapiens) (UniProt Q92731); experiment: OT_ER_ERbERb_0480: Odyssey Thera (OT) 8-hour HEK293T Protein-Complementation Assay for Estrogen Receptor-beta/-beta Homodimer (AID 2283357);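 further: active means signal gain over DMSO baseline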
In short: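 ER-beta LBD homodimer PCA stably expressed in HEK293T; 8 h compound exposure, then formaldehyde fixation and Draq5 staining. Gain in nuclear/cytoplasmic fluorescence intensity versus DMSO vehicle, read on laser scanning cytometer.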

[7] = target: human Peroxisome Proliferator-activated Receptor alpha (PPARa), PPARA (gene 5465) (UniProt Q07869); experiment: NVS_NR_hPPARa: NovaScreen (NVS) Nuclear Receptor Binding Assay for human Peroxisome Proliferator-activated Receptor alpha (PPARa) (AID 2283359);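 further: activity means loss of TR-FRET signal versus DMSO baseline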
human Peroxisome Proliferator-activated Receptor alpha (PPARa), PPARA (gene 5465), sequence (Q07869 whole entry, looked up): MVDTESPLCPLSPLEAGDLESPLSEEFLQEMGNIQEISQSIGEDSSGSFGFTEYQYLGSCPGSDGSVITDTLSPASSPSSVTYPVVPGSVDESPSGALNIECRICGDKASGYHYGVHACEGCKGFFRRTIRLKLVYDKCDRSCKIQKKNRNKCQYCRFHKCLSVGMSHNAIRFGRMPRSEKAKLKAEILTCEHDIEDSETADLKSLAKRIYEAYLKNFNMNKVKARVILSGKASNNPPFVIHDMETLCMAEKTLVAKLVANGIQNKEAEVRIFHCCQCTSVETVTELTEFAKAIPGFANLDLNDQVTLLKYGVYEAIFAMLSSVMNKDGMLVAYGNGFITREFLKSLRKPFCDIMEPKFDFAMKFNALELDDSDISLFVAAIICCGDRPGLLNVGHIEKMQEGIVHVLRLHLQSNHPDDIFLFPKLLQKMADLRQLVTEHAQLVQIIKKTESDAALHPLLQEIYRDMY
In short: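 Loss of TR-FRET binding signal relative to DMSO was measured 1 h after chemical addition to extracted receptor protein. Chemicals were first tested in duplicate at 25 uM, and actives were followed up in concentration series.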

PGR (gene 5241) = PGR (gene 5241) (UniProt P06401); experiment: NVS_NR_hPR: NovaScreen (NVS) Nuclear Receptor Binding Assay for human Progestron Receptor (PR) (AID 2283360);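 further: active means loss of bound radioligand signal versus DMSO baseline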
PGR (gene 5241), sequence (P06401 whole entry, looked up): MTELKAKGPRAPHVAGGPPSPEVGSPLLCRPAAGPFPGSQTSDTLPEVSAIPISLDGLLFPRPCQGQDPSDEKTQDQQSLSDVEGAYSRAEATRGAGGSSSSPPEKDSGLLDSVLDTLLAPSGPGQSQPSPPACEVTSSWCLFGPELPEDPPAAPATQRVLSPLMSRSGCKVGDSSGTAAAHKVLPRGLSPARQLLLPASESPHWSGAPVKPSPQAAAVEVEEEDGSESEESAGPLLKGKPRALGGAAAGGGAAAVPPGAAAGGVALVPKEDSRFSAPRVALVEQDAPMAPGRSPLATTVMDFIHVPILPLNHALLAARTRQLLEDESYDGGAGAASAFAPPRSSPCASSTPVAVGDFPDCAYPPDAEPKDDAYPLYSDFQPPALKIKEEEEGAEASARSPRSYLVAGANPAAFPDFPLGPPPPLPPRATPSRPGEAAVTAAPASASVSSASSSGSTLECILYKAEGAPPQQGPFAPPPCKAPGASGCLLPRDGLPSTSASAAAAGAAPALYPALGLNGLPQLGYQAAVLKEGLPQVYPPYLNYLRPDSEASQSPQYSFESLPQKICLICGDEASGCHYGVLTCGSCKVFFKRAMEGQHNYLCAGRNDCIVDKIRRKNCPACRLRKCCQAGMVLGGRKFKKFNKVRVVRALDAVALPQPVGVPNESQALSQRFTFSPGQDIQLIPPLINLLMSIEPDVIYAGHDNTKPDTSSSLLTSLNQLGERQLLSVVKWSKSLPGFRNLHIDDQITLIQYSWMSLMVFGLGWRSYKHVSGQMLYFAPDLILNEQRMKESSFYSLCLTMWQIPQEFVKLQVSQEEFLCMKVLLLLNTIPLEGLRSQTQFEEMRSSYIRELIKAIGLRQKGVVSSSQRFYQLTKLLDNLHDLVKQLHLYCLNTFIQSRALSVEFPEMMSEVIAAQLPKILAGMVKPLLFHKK
In short: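 Competitive displacement of a labelled radioligand from T47D-derived receptor protein is measured in a cell-free format. Initial testing uses 25 uM in duplicate, with positive and negative controls on every plate.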

[8] = target: human Constitutive Androstane Receptor (CAR), NR1I3 (gene 9970) (UniProt Q14994); experiment: NVS_NR_hCAR_Antagonist: NovaScreen (NVS) Nuclear Receptor Binding Assay for human Constitutive Androstane Receptor Antagonism (CAR) (AID 2283344)
human Constitutive Androstane Receptor (CAR), NR1I3 (gene 9970), sequence (Q14994 whole entry, looked up): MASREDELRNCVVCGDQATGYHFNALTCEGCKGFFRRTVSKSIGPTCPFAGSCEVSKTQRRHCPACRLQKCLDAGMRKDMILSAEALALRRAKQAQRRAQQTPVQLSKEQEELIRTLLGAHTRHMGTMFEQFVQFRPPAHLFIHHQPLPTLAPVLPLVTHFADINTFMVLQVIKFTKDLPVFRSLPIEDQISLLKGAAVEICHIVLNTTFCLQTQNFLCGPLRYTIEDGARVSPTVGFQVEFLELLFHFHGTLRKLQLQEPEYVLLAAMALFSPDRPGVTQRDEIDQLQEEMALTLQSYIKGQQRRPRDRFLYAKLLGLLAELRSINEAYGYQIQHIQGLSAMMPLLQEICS
In short: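 Single 25 uM duplicate primary screen, with concentration-series follow-up on actives. Cell-free binding format run in antagonist mode, TR-FRET signal taken 1 h post-dose; activity is signal loss relative to DMSO.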

[9] = target: Androgen Receptor/SRC-1 Co-activator, AR (gene 367) (UniProt P10275); experiment: OT_AR_ARSRC1_0960: Odyssey Thera (OT) 16-hour HEK293T Protein-Complementation Assay for Androgen Receptor/SRC-1 Co-activator (AID 2283353);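 further: actives raise the signal above DMSO so potency reflects increased AR and SRC-1 complex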
Androgen Receptor/SRC-1 Co-activator, AR (gene 367), sequence (P10275 whole entry, looked up, the tested form may be a part): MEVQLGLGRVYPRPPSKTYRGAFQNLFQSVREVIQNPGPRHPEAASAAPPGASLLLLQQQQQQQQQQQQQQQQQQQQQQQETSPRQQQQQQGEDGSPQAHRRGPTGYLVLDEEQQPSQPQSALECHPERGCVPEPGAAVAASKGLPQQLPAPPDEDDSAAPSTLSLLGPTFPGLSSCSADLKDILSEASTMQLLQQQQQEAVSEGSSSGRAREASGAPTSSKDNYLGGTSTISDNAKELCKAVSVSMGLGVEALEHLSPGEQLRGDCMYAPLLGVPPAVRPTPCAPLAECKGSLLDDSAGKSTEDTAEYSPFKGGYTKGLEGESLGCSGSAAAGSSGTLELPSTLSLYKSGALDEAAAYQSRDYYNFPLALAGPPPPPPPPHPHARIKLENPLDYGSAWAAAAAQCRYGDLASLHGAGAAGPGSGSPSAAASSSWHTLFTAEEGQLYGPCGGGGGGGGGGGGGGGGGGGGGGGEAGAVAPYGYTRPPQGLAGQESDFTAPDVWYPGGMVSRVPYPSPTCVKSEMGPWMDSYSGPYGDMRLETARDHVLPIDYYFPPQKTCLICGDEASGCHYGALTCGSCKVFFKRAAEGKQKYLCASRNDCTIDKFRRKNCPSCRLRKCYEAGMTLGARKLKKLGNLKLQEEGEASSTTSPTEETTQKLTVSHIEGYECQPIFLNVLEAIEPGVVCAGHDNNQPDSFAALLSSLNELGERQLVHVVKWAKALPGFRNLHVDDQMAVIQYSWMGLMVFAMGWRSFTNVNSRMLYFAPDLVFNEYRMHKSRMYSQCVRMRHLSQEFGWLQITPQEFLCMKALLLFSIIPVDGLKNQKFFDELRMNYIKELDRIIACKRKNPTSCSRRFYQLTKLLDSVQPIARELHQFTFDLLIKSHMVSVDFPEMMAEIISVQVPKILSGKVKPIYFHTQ
In short: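 Sixteen-hour cell assay: Venus halves fused to AR and SRC-1 in HEK293T report binding. Images at 488/635 nm give an N/C ratio in the 488 nm channel over ≥400 cells, analysed as signal increase over DMSO.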

[10] = target: Androgen Receptor/SRC-1 Co-activator, AR (gene 367) (UniProt P10275); experiment: OT_AR_ARSRC1_0480: Odyssey Thera (OT) 8-hour HEK293T Protein-Complementation Assay for Androgen Receptor/SRC-1 Co-activator (AID 2283354);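 further: hits raise the complementation signal above DMSO so AC50 marks enhancers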
In short: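 Reconstituted split-Venus YFP signal from AR–SRC-1 interaction, read by imaging 8 h post-dose in stable HEK293T lines. The 488 nm nucleus-to-cytoplasm ratio (≥400 cells/image) was fitted upward against DMSO.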

[11] = target: Retinoic acid receptor alpha (Homo sapiens) (UniProt P10276); experiment: NVS_NR_hRAR_Antagonist: NovaScreen (NVS) Nuclear Receptor Binding Assay for human Retinoic Acid Alpha Receptor Antagonism (RAR) (AID 2283358)
Retinoic acid receptor alpha (Homo sapiens), sequence (P10276 whole entry, looked up): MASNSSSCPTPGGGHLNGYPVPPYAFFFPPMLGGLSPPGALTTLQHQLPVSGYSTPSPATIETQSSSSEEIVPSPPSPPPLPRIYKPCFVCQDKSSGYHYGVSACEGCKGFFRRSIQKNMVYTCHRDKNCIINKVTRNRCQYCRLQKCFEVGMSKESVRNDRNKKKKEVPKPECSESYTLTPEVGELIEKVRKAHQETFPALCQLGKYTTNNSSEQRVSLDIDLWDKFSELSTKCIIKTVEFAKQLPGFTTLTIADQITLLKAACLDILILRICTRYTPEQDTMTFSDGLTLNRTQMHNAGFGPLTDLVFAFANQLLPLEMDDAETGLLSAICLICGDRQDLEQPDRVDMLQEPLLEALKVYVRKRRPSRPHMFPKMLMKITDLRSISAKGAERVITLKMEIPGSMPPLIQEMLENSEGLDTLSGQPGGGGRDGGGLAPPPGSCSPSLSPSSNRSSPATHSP
In short: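 RARalpha antagonism was read by TR-FRET as loss of binding signal versus DMSO, 2 h after chemical addition, in a biochemical format. Single-concentration duplicates (25 uM) were run first, and actives were retested in concentration series.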

[12] = target: Estrogen receptor (Homo sapiens) (UniProt P03372); experiment: NVS_NR_hER: NovaScreen (NVS) Nuclear Receptor Binding Assay for human Estrogen Receptor (ER) (AID 2283348)
In short: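 Cell-free MCF7-derived ER preparation, specific radioligand displaced by test compound, read by scintillation counting 18 h post-dosing. Duplicate single-point 25 uM screen, then concentration-response confirmation; DMSO baseline.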

[13] = target: bovine Estrogen Receptor (ER), ESR1 (gene 407238) (UniProt P49884); experiment: NVS_NR_bER: NovaScreen (NVS) Nuclear Receptor Binding Assay for bovine Estrogen Receptor (ER) (AID 2283345);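 further: actives lower the bound radioligand count which means they displace the ER ligand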
bovine Estrogen Receptor (ER), ESR1 (gene 407238), sequence (P49884 whole entry, looked up): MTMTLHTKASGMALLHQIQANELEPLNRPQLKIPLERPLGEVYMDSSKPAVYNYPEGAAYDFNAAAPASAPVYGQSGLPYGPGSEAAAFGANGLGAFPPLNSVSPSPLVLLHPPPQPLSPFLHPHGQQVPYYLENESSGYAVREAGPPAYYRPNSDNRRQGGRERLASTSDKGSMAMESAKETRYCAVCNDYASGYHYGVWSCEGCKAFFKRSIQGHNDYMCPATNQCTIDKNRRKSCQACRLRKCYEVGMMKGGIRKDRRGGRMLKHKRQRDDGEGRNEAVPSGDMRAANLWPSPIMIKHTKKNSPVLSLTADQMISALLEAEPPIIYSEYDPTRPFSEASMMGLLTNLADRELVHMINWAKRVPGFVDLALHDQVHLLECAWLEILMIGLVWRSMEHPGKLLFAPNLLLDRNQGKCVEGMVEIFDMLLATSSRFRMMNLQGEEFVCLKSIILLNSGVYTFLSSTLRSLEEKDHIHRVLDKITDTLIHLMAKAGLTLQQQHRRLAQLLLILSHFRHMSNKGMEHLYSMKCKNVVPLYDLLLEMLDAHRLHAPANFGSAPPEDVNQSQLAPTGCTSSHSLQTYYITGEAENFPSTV
In short: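 Bovine uterine membranes; tritiated or iodinated radioligand; competitive displacement; 18 h; scintillation read; DMSO negative control; 25 uM duplicates, then concentration series for actives.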

[14] = target: chimpanzee Androgen Receptor (AR), AR (gene 747460) (UniProt O97775); experiment: NVS_NR_cAR: NovaScreen (NVS) Nuclear Receptor Binding Assay for chimpanzee Androgen Receptor (AR) (AID 2283346);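 further: radioligand displacement from AR measured by scintillation counting in a cell-free assay; a loss of bound radioligand signal versus DMSO counts as binding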
chimpanzee Androgen Receptor (AR), AR (gene 747460), sequence (O97775 whole entry, looked up): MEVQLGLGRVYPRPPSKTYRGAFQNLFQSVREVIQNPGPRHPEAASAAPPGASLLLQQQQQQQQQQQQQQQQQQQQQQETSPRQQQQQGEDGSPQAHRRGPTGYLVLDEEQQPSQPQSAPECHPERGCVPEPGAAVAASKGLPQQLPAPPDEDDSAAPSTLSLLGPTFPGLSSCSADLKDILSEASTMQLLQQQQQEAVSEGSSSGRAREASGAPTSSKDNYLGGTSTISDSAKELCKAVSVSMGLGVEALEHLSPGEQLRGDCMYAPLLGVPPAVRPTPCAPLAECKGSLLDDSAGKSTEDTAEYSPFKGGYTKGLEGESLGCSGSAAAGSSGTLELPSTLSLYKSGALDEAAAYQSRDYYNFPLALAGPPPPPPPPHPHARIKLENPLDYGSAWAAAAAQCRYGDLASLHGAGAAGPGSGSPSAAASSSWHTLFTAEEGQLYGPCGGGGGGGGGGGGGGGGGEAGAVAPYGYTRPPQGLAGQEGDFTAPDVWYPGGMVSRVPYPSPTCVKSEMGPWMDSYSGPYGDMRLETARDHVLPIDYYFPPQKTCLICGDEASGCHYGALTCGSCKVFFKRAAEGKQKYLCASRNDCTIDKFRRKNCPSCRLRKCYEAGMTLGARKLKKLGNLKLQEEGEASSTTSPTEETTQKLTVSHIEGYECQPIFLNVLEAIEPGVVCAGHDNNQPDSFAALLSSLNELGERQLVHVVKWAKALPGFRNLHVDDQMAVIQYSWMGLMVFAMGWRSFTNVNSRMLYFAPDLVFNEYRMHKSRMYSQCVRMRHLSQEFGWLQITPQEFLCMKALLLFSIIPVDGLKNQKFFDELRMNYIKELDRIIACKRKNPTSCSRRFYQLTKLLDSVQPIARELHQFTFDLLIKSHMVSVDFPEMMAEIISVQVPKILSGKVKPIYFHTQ
In short: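 Cell-free competition binding with insect-cell (Sf9/Sf21) extracted chimpanzee AR; scintillation signal from lysate at 72 h. Screened in duplicate at 25 uM, then concentration-response for actives; fitting relative to DMSO.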

[15] = target: Retinoic acid receptor alpha (Homo sapiens) (UniProt P10276); experiment: NVS_NR_hRARa_Agonist: NovaScreen (NVS) Nuclear Receptor Binding Assay for human Retinoic Acid Alpha Receptor Agonism (RAR) (AID 2283361)
In short: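 Agonist-mode TR-FRET binding format using extracted protein, measured at 2 h post-dosing. Initial duplicate single-point screen at 25 uM preceded concentration series for actives; activity was normalized to DMSO baseline.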

[16] = target: Bile acid receptor (Homo sapiens) (UniProt Q96RI1); experiment: NVS_NR_hFXR_Antagonist: NovaScreen (NVS) Nuclear Receptor Binding Assay for human Farnesoid X Receptor Antagonism (FXR) (AID 2283350)
In short: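 Antagonist-format time-resolved FRET binding assay with extracted human receptor protein, read 1 hour after compound addition. Compounds first screened at 25 uM in duplicate, then actives tested in concentration series, with loss of signal relative to DMSO.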

[17] = target: rat Glycine Receptor, Strychnine-sensitive (GlyRStrySens), Glra1 (gene 25674) (UniProt P07727); experiment: NVS_LGIC_rGlyRStrySens: NovaScreen (NVS) Ligand-Gated Ion Channel Assay for rat Glycine Receptor, Strychnine-sensitive (GlyRStrySens) (AID 2283341)
In short: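 Radioligand displacement on rat spinal cord membranes, 1 hr, filter scintillation read-out. Single-concentration duplicate screen at 25 uM; chemicals meeting threshold (e.g., 30% inhibition) rerun in concentration-response up to 50 uM. Loss of binding fitted versus DMSO.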

Measured: AC50

CCOC(N)=O
inactive: [1] | [2]

Cc1nccn1-c1ccc(Sc2cccc(C3(C(N)=O)CCOCC3)c2)cc1
active: NCBI gene 100848466 7.1 µM | [5] 20.9 µM | [6] 32.3 µM | PGR (gene 5241) 6.18 µM
inactive: [3] | [1] | [2] | [4] | [7]

Cc1nc(-c2ccccn2)ncc1C(=O)Nn1cc(C)c2cc(F)ccc21
inactive: [8] | [1] | [2] | [4] | [9] | [10] | [5] | [6] | [11]

CC(C)C(=O)Nc1ccc([N+](=O)[O-])c(C(F)(F)F)c1
inactive: NCBI gene 100848466 | [12] | [1] | [2] | [4] | [6] | [7]

O=c1[nH]cnc2c1ncn2[C@H]1CC[C@@H](CO)O1
inactive: [8] | [1] | [2]

OC[C@H]1O[C@@H]2O[C@H]3[C@H](O)[C@@H](O)[C@@H](O[C@H]4[C@H](O)[C@@H](O)[C@@H](O[C@H]5[C@H](O)[C@@H](O)[C@@H](O[C@H]6[C@H](O)[C@@H](O)[C@@H](O[C@H]7[C@H](O)[C@@H](O)[C@@H](O[C@H]1[C@H](O)[C@H]2O)O[C@@H]7CO)O[C@@H]6CO)O[C@@H]5CO)O[C@@H]4CO)O[C@@H]3CO
inactive: [1] | [2] | [4] | [5] | [6]
active: [13] 1.18 µM | [12] 0.472 µM

Cc1cccc(O)c1C
inactive: [13] | [12] | [1] | [2] | [4] | [5] | [6]

O=C(O)c1cccc(C[C@@H]2COc3ccc(OCc4nc5cc(F)ccc5s4)cc3[C@@H]2O)c1
inactive: [13] | [1] | [2] | [5] | [6] | [7]
active: [14] 20.8 µM

CCN(CC)C(=S)SSC(=S)N(CC)CC
inactive: [12] | [1] | [2] | [4] | [6]
active: [9] 59.6 µM | [10] 23.9 µM | [5] 12 µM

CCCCCCCCCCCCCCCCOS(=O)(=O)O
inactive: [8] | [1] | [2] | [4] | [9] | [10] | [5] | [6] | [7]

NC(=O)N1c2ccccc2C=Cc2ccccc21
inactive: [13] | [1] | [2] | [4] | [5] | [6] | [11] | PGR (gene 5241)

OCCNCCO
inactive: [2]
active: [1] 11.9 µM

Cn1cc[nH]c1=S
inactive: NCBI gene 100848466 | [1] | [2] | [4] | [5] | [6] | PGR (gene 5241)

Cc1ncc([C@@H](CCCCCCc2ccc3c(n2)NCCC3)CC(=O)O)cn1
inactive: [1] | [2] | [4] | [5] | [6] | [7]
active: [3] 25 µM

COc1cc(C(C)C)c2c(c1)S(=O)(=O)N(COc1cc(=O)n3cccc(OCCN4CCCCC4)c3n1)C2=O
active: [3] 3.13 µM | [9] 10.6 µM | [10] 18.1 µM
inactive: [12] | [1] | [2] | [11] | [7] | [15]

OCC(CO)(CO)CO
inactive: [13] | [1] | [2] | [4] | [5] | [6]
active: [12] 3.49 µM

CCc1ccc(O)c(C(C)(C)C)c1
active: [6] 11.9 µM
inactive: [12] | [1] | [2] | [4] | [5] | [7] | PGR (gene 5241)

c1ccc2c(c1)-c1cccc3c1c-2cc1ccccc13
inactive: [14] | [1] | [2] | [4] | [5] | [6]

CCCCC(CC)C(=O)OCCOCCOCCOC(=O)C(CC)CCCC (configuration not stated)
inactive: [8] | [13] | [12] | [1] | [2] | [4] | [9] | [10] | [5] | [6]

O=C(O)c1cccc(C(=O)O)c1
inactive: [1] | [2]

c1ccc2ncccc2c1
inactive: [1] | [2]

CC1(C)C(=O)N(Cl)C(=O)N1Cl
inactive: [1]

NNC(=O)c1ccncc1
inactive: [12] | [1] | [2] | [4] | [5] | [6]

CCc1cccc(CC)c1N
inactive: [1] | [2] | [4] | [9] | [5] | [6] | PGR (gene 5241)
active: [12] 10 µM

C[C@]12C=CC(=O)C=C1CC[C@H]1[C@@H]3C[C@@H](O)[C@](O)(C(=O)CO)[C@@]3(C)C[C@H](O)[C@@]12F
active: [14] 32.6 µM | [12] 38.3 µM
inactive: [13] | [1] | [2] | PGR (gene 5241)

C=CCc1cc(S(=O)(=O)c2ccc(O)c(CC=C)c2)ccc1O
inactive: NCBI gene 100848466 | [12] | [1] | [2] | [4] | [5] | [6]
active: [13] 19.1 µM | [14] 33.1 µM | [12] 12.5 µM | [16] 18.2 µM | [9] 69.1 µM | [10] 82.7 µM | [7] 25 µM

CCCCCOC(C)=O
inactive: [1] | [2]

COS(C)(=O)=O
inactive: [13] | [12] | [1] | [2]

CCCCCCCC1CCC(=O)O1 (configuration not stated)
inactive: [17] | [1] | [2] | [4] | [5] | [6]

O=C(O)c1ccc2c(c1)nc(C(=O)NC1CCN(C3CC3)CC1)n2Cc1cc(-c2ccc(Cl)s2)on1
inactive: [8] | [1] | [2] | [4] | [5] | [6] | [7]

CCCCCCCCCC
inactive: [13] | [1] | [2] | [4] | [5] | [6] | PGR (gene 5241)
